Where a name gives a salt, the structure may show the parent alone.
Tested on: Saccharomyces cerevisiae BY4741 SeMeCo community
Assay: z-score of subpopulation abundance vs DMSO median, subpopulation auxotrophic for LU; higher = larger share of this subpopulation than in DMSO controls
Details: 10 µM; 24 h; SM minimal medium; subpopulation (auxotrophy): LU
Procedure, shortened: (§1)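 Four plasmids, each restoring a single auxotrophy and encoding a distinct fluorescent protein, were carried by a Saccharomyces cerevisiae BY4741 community. After overnight growth to OD600 1.0 and dilution to 0.3, 70 µl per well was grown for 24 h in minimal SM medium on 384-well plates acoustically predosed with library drugs at 10 µM final. Following paraformaldehyde fixation, automated confocal microscopy was used, with single-auxotroph fluorescent strains defining thresholds and autofluorescence correction. Subpopulation abundance was then scored as a z-score against the vehicle-well median.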

Structure (SMILES)	z-score of subpopulation abundance
CN1C2CCCC1CC(NC(=O)c1nn(C)c3ccccc13)C2 (centres undefined) [Granisetron]	-0.92
CCC[C@@H]1C[C@@H](C(=O)N[C@@H]([C@H]2O[C@H](SC)[C@H](O)[C@@H](O)[C@H]2O)[C@@H](C)O)N(C)C1 [Lincomycin HCl]	-0.63
CCc1c2c(nc3ccc(OC(=O)N4CCC(N5CCCCC5)CC4)cc13)-c1cc3c(c(=O)n1C2)COC(=O)[C@]3(O)CC [Irinotecan HCl Trihydrate]	-0.66
Cc1[nH]c(=O)c(C#N)cc1-c1ccncc1 [Milrinone]	-0.56
C[C@@H](O)[C@H]1C(=O)N2C(C(=O)O)=C(S[C@@H]3CN[C@H](C(=O)Nc4cccc(C(=O)O)c4)C3)[C@H](C)[C@H]12 [Ertapenem sodium]	-0.01
CN(C)CCc1c[nH]c2ccc(C[C@H]3COC(=O)N3)cc12 [Zolmitriptan]	-0.9
Clc1ccc(C(Cn2ccnc2)OCc2ccsc2Cl)c(Cl)c1 (centres undefined) [Tioconazole]	-0.51
CN1CCOC(c2ccccc2)c2ccccc2C1 (centres undefined) [Nefopam HCl]	0.08
C[C@]1(Cn2ccnn2)[C@H](C(=O)O)N2C(=O)C[C@H]2S1(=O)=O [Tazobactam]	0.66

Tested on: Saccharomyces cerevisiae BY4741 SeMeCo community
Assay: z-score of subpopulation abundance vs DMSO median, subpopulation auxotrophic for LM; higher = larger share of this subpopulation than in DMSO controls
Details: 10 µM; 24 h; SM minimal medium; subpopulation (auxotrophy): LM
Procedure, shortened: as §1

Structure (SMILES)	z-score of subpopulation abundance
CC(=O)OCC1=C(C(=O)O)N2C(=O)[C@@H](NC(=O)CSc3ccncc3)[C@H]2SC1 [Cephapirin Benzathine]	0.09
O=C(CCCN1CCC(O)(c2ccc(Cl)cc2)CC1)c1ccc(F)cc1 [Haloperidol]	0.48
O=C(c1ccccc1)c1ccc2n1CCC2C(=O)O (centres undefined) [Ketorolac]	0.62
C#CCC(Cc1cnc2nc(N)nc(N)c2n1)c1ccc(C(=O)N[C@@H](CCC(=O)O)C(=O)O)cc1 (some centres undefined) [Pralatrexate]	3.24
CCCCC(F)(F)[C@@]1(O)CC[C@H]2[C@@H](CC(=O)[C@@H]2CCCCCCC(=O)O)O1 [Lubiprostone]	-1.08
Cc1c(Nc2ncccc2C(=O)O)cccc1C(F)(F)F [Flunixin Meglumin]	-1.23
COc1ccc2[nH]c([S+]([O-])Cc3ncc(C)c(OC)c3C)nc2c1 (centres undefined) [Omeprazole Sodium]	-0.57
O=C(O)c1cc(=O)c2c(OCC(O)COc3cccc4oc(C(=O)O)cc(=O)c34)cccc2o1 [Disodium Cromoglycate]	-0.12
CCCCCCCCN=C(N)NC(N)=NCc1ccc(Cl)c(Cl)c1 [Olanexidine Hydrochloride semihydrate]	-0.77
CN1C2CCCC1CC(NC(=O)c1nn(C)c3ccccc13)C2 (centres undefined) [Granisetron]	-0.49
CN(C)CCc1c[nH]c2ccc(C[C@H]3COC(=O)N3)cc12 [Zolmitriptan]	-0.12
Clc1ccc(C(Cn2ccnc2)OCc2ccsc2Cl)c(Cl)c1 (centres undefined) [Tioconazole]	-1.99

Tested on: Saccharomyces cerevisiae BY4741 SeMeCo community
Assay: z-score of subpopulation abundance vs DMSO median, subpopulation auxotrophic for HM; higher = larger share of this subpopulation than in DMSO controls
Details: 10 µM; 24 h; SM minimal medium; subpopulation (auxotrophy): HM
Procedure, shortened: as §1

Structure (SMILES)	z-score of subpopulation abundance
NC(=O)N1c2ccccc2CC(=O)c2ccccc21 [Oxcarbazepine]	0
COc1ccc(C[C@H](N)C(=O)N[C@H]2[C@@H](O)[C@H](n3cnc4c(N(C)C)ncnc43)O[C@@H]2CO)cc1 [Puromycin 2HCl]	0
OCc1ccccc1O[C@@H]1O[C@H](CO)[C@@H](O)[C@H](O)[C@H]1O [Salicin]	-0.68
COc1cc(O)c(C(=O)Nc2nc(C(=O)NCCN(C(C)C)C(C)C)cs2)cc1OC [Acotiamide]	0.64
CC(=O)OCC(CCn1cnc2cnc(N)nc21)COC(C)=O [Famciclovir]	0.41
CC[C@H]1OC(=O)[C@H](C)[C@@H](O[C@H]2C[C@@](C)(OC)[C@@H](O)[C@H](C)O2)[C@H](C)[C@@H](O[C@@H]2O[C@H](C)C[C@H](N(C)C)[C@H]2O)[C@](C)(O)C[C@@H](C)[C@@H]2N[C@@H](COCCOC)O[C@H]([C@H]2C)[C@]1(C)O [Dirithromycin]	-0.53
NNc1nncc2ccccc12 [Hydralazine HCl]	-0.62
COc1cccc2c1C(=O)c1c(O)c3c(c(O)c1C2=O)CC(O)(C(=O)CO)CC3OC1CC(N)C(O)C(C)O1 (centres undefined) [Doxorubicin (Adriamycin) HCl]	-2.19
CCN1CCCC1CNC(=O)c1cc(S(N)(=O)=O)ccc1OC (centres undefined) [Sulpiride]	-0.46
CCCN[C@H]1CCc2nc(N)sc2C1 [Pramipexole]	0.07
CO[C@H]1C[C@@H]2CC[C@@H](C)[C@@](O)(O2)C(=O)C(=O)N2CCCC[C@H]2C(=O)O[C@H]([C@H](C)C[C@@H]2CC[C@@H](OP(C)(C)=O)[C@H](OC)C2)CC(=O)[C@H](C)/C=C(\C)[C@@H](O)[C@@H](OC)C(=O)[C@H](C)C[C@H](C)/C=C/C=C/C=C/1C [Ridaforolimus (Deforolimus, MK-8669)]	20.9
C#C[C@]1(OC(C)=O)CC[C@H]2[C@@H]3CCC4=C[C@@H](OC(C)=O)CC[C@@H]4[C@H]3CC[C@@]21C [Ethynodiol diacetate]	-0.18
Cc1ccccc1C(OCCN(C)C)c1ccccc1 (centres undefined) [Orphenadrine Citrate]	-0.64
CCOc1cc(N)c([N+](=O)[O-])cc1C(=O)NC1CCN(CC2CC=CCC2)CC1 (centres undefined) [Cinitapride Hydrogen Tartrate]	0.24
Cc1onc(-c2ccccc2)c1-c1ccc(S(N)(=O)=O)cc1 [Valdecoxib]	-0.77
COc1ccc(Cc2cnc(N)nc2N)cc1OC [Diaveridine]	-0.29
CC1(C)[C@H](C(=O)O)N2C(=O)C[C@H]2S1(=O)=O [Sulbactam sodium]	0.23
CCc1cc(C(N)=S)ccn1 [Ethionamide]	0.03
Clc1ccc(C(Cn2ccnc2)OCc2c(Cl)cccc2Cl)c(Cl)c1 (centres undefined) [Isoconazole nitrate]	3.75
Nc1nc(N)nc(-c2cc(Cl)ccc2Cl)n1 [Irsogladine]	-0.68
NC(=O)c1ncn([C@@H]2O[C@H](CO)[C@@H](O)[C@H]2O)n1 [Ribavirin]	-0.41
CC1(C)S[C@@H]2[C@H](NC(=O)[C@H](N)c3ccccc3)C(=O)N2[C@H]1C(=O)OCOC(=O)[C@@H]1N2C(=O)C[C@H]2S(=O)(=O)C1(C)C [Sultamicillin]	0.78
CCC[C@@H]1C[C@@H](C(=O)N[C@@H]([C@H]2O[C@H](SC)[C@H](O)[C@@H](O)[C@H]2O)[C@@H](C)O)N(C)C1 [Lincomycin HCl]	-0.17
CCc1c2c(nc3ccc(OC(=O)N4CCC(N5CCCCC5)CC4)cc13)-c1cc3c(c(=O)n1C2)COC(=O)[C@]3(O)CC [Irinotecan HCl Trihydrate]	0.47
Cc1[nH]c(=O)c(C#N)cc1-c1ccncc1 [Milrinone]	-0.67
C[C@@H](O)[C@H]1C(=O)N2C(C(=O)O)=C(S[C@@H]3CN[C@H](C(=O)Nc4cccc(C(=O)O)c4)C3)[C@H](C)[C@H]12 [Ertapenem sodium]	-0.22
CN1CCOC(c2ccccc2)c2ccccc2C1 (centres undefined) [Nefopam HCl]	-0.51
C[C@]1(Cn2ccnn2)[C@H](C(=O)O)N2C(=O)C[C@H]2S1(=O)=O [Tazobactam]	-0.74

Source: the supplement of paper PMC8975748
